# PubChem BioAssay AID488835 (Broad Institute, 2010)
# Screen size: about 1,400 compounds; about 140 (10%) were called active.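 How the source made its calls: active means Half-maximal inhibitory dose from the fit at or below ten times the top valid tested dose; inconclusive means Invalid fit, or flat curve showing 30 to 70% inhibition; inactive means the rest.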 The list is a sample of the results. Entries with a potency or affinity are not part of this list.
# Target: Lysine-specific demethylase 4C (Homo sapiens) (UniProt Q9H3R0)
# Sequence (Q9H3R0 1-420 limits assumed): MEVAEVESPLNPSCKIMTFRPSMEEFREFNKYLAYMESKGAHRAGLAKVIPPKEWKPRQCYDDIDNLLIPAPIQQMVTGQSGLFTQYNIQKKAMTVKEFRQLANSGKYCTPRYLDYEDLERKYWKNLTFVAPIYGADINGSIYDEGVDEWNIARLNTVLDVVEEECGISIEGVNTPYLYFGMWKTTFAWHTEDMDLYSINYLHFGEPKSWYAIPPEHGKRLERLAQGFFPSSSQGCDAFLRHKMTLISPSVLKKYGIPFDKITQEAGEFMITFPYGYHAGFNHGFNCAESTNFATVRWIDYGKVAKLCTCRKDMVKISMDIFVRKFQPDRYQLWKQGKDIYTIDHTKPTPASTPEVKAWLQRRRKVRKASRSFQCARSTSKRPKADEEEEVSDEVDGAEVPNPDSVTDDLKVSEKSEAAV
# Assay: inhibition of JMJD2C H3K9me3 demethylation – biochemical, DELFIA europium, cherry-picked samples, dose response (AID 488835);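 further: signal is the H3K9me2 demethylation product detected by a dimethyl-specific antibody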
# Details: GST-JMJD2C(1-420); series mostly up to 6 µM
row,Compound,outcome
1,O=C(CC(=O)N/N=C/c1c(F)cccc1Cl)NCc1ccccc1,inactive
2,COc1ccc(NC(=O)N(C)C[C@@H]2Oc3c(NC(=O)Nc4c(C)noc4C)cccc3C(=O)N([C@@H](C)CO)C[C@@H]2C)cc1,inactive
3,Cc1ccc(S(=O)(=O)Nc2ccc3c(c2)C(=O)N([C@H](C)CO)C[C@H](C)[C@@H](CN(C)Cc2ccccc2)O3)cc1,inactive
4,COCCCNC(=O)c1ccc2c(c1)CCN2S(C)(=O)=O,inactive
5,Nc1c(C(=O)OCC2CCCO2)c2nc3ccccc3nc2n1C1CCCC1 (configuration not stated),inactive
6,Cn1c2ccccc2c2c(C(=O)N3CCN(c4ccccn4)CC3)cn(C3CCCC3)c(=O)c21,inactive
7,Cn1c(CNC(=O)c2ccccc2F)nnc1SCC(=O)Nc1nnc(C2CC2)s1,inactive
8,COC(=O)C1CN(S(=O)(=O)c2ccc(C)cc2)CCN1S(=O)(=O)c1ccc(C)cc1 (configuration not stated),inactive
9,CCOC(=O)c1ccc(N2C(=O)C(C)=C(C)C2=O)cc1,inactive
10,CCCCCC1CC(=O)N(Cc2ccccc2)C(=O)N1 (configuration not stated),inactive
11,CCN1c2ccccc2-c2nc3ccccc3n2C1c1ccccn1 (configuration not stated),inactive
12,Cn1c(=O)c2c(ncn2CCN(CCO)Cc2ccccc2)n(C)c1=O,inactive
13,CCCCn1c(N)c(N(CC)C(=O)c2ccco2)c(=O)[nH]c1=O,inactive
14,CCN(C(=O)C(C)Sc1ccc(S(=O)(=O)N2CCOCC2)cn1)c1ccccc1 (configuration not stated),inactive
15,CCCCN(C(=S)NC(=O)c1cc(OC)c(OC)c(OC)c1)c1c(N)n(Cc2ccccc2)c(=O)[nH]c1=O,inactive
16,CCCCC1CCC(C(=O)N(CC(C)C)c2c(N)n(Cc3ccccc3)c(=O)[nH]c2=O)CC1 (configuration not stated),inactive
17,Cc1cccc(NCc2ccc(O)c3ncccc23)c1,inactive
18,COCCn1nnnc1C(c1ccccc1)N1CCN(C(=O)c2ccco2)CC1 (configuration not stated),inactive
19,Cc1ccc([N+](=O)[O-])cc1N=C(c1cccc([N+](=O)[O-])c1)N1CCOCC1,inactive
20,COc1cccc(Oc2nccc(N(C)C)c2C#N)c1,inactive
21,CC(C)CCSc1cc(NCCO)c([N+](=O)[O-])c2nonc12,inactive
22,COc1cc2c(cc1CNC[C@H]1O[C@@H](n3cnc4c(N)ncnc43)[C@H](O)[C@@H]1O)OCO2,inactive
23,CC(OC(=O)c1cccnc1SCc1cc(=O)n2ccccc2n1)c1ccccn1 (configuration not stated),inactive

row,Compound,outcome
1,CN(C(=O)c1ccc(NC(=O)Cc2ccc(NC(=O)C3CCN(C(=O)C4CC4)CC3)cc2)cc1)C1CC1,inactive
2,O=C(Nc1c(F)cc(F)cc1Br)c1ccco1,inactive
3,CC(C)NC(=O)Nc1ccc2c(c1)C(=O)N([C@H](C)CO)C[C@H](C)[C@@H](CN(C)C(=O)Nc1ccccc1)O2,inactive
4,Nc1nc(C2CC(=O)OC23CCCCC3)cs1 (configuration not stated),inactive
5,CCOc1cc(/C=N/NC(=O)C(=O)N/N=C/c2ccc(O)c(OCC)c2)ccc1O,inactive
6,O=C(O)c1ccc2c(c1)nnn2C1CCCCC1,inactive
7,Cc1oc(C(C)(C)C)cc1C(=O)N1CCN(c2ncccc2C(F)(F)F)CC1,inactive
8,O=[N+]([O-])c1ccccc1S(=O)(=O)N1CCN(Cc2ccc3c(c2)OCO3)CC1,inactive
9,CC(=O)c1c(C(C)=O)c(C)n(-c2nc(-c3cccs3)c(C)s2)c1C,inactive
10,COc1cc(-c2nnco2)cc(OC)c1OC,inactive
11,Cc1c(NC(=O)C2Cc3ccccc3CN2C(=O)c2ccco2)c(=O)n(-c2ccccc2)n1C (configuration not stated),inactive
12,CCCCNC(=O)CC1N=C2c3ccccc3N=C(SCC(=O)Nc3cccc(C)c3)N2C1=O (configuration not stated),inactive
13,O=C(CNC(=O)c1ccc(S(=O)(=O)N2CCCC2)cc1)N/N=C/c1ccccc1,inactive
14,C[C@H](CO)N1C[C@H](C)[C@@H](CN(C)C(=O)Nc2ccc3c(c2)OCO3)Oc2c(NS(=O)(=O)c3ccc(F)cc3)cccc2C1=O,inactive
15,Cc1cc(C(=O)Nc2sc3c(c2C#N)CCC(C)C3)no1 (configuration not stated),inactive
16,COc1ccc(/C(C)=N/Nc2nccnc2Cl)cc1,inactive
17,CNC[C@@H]1Oc2ccc(NC(=O)Nc3cccc4ccccc34)cc2C(=O)N([C@@H](C)CO)C[C@@H]1C,inactive
18,COc1ccc(NC(=O)N(C)C[C@H]2Oc3c(NC(=O)C4CCCCC4)cccc3C(=O)N([C@H](C)CO)C[C@@H]2C)cc1,inactive
19,CC(=O)N/C(=C\c1ccccc1)C(=O)OCC(=O)NC1CCCC1,inactive
20,Cc1ccc(S(=O)(=O)N2[C@@H](c3ccc(Cl)c(Cl)c3)C(C(=O)O)=C[C@H]2C(C)(C)C)cc1,inactive
21,NC(=O)C1CCN(c2nc(-c3ccccc3Br)cs2)CC1,inactive
22,CC(NC(=O)CCC(=O)c1ccc(F)cc1)C1CC2CCC1C2 (configuration not stated),inactive
23,Cc1ccc(S(=O)(=O)N2CCOC2CNC(=O)C(=O)NCCc2ccc(S(N)(=O)=O)cc2)cc1 (configuration not stated),inactive

row,Compound,outcome
1,Cn1c(=O)[nH]c(=O)c2c1nc(N1CCc3ccccc3C1)n2CCSc1nc2ccccc2s1,inactive
2,CC[C@H]1CCCCc2ccccc2[C@@H](C(=O)C[C@@H](O)CC(C)=O)OC1=O,inactive
3,Cn1c(=O)c2c(nc(NC3CCCCC3)n2Cc2ccccc2)n(C)c1=O,inactive
4,CCOc1ccc2nc(NC(=O)CS(=O)(=O)c3ccc(C)cc3)sc2c1,inactive
5,CCc1ccc([C@@H]2CC=C(C(=O)O)[C@H](c3ccc(Br)cc3)N2S(=O)(=O)c2ccc(C)cc2)cc1,inactive
6,CC[C@@H]1C=C(C(=O)O)[C@H](c2ccc(C)cc2)N1S(=O)(=O)c1ccc(C)cc1,inactive
7,O=C(CSc1ncccn1)NCc1ccc(F)cc1,inactive
8,C[C@H](CO)N1C[C@H](C)[C@H](CN(C)Cc2ccc(Oc3ccccc3)cc2)Oc2ccc(NC(=O)Nc3cccc4ccccc34)cc2CC1=O,inactive
9,COc1ccc(N2CCN(C(=O)Cn3nnc(-c4ccc(N(C)C)cc4)n3)CC2)cc1,inactive
10,Cc1nn(Cc2ccc([N+](=O)[O-])cc2)c(=O)n1-c1cccc(Cl)c1,inactive
11,O=C(c1oc(=O)c2ccccc2c1-c1ccccc1)N1CCOCC1,inactive
12,O=C(Nc1ccccc1)Nc1ccc(S(=O)(=O)N2CCCCC2)cc1,inactive
13,O=C(CSc1ncccn1)Nc1ccc(S(=O)(=O)N2CCCCC2)cc1,inactive
14,Cc1noc(C)c1NC(=O)Nc1cccc2c1O[C@H](CN(C)S(=O)(=O)c1cccs1)[C@@H](C)CN([C@H](C)CO)C2=O,inactive
15,COC(=O)c1cc(OC)c(OC)cc1NC(=O)Cn1nnc(-c2ccccc2Cl)n1,inactive
16,CC12CN3CC(C)(CN(C1)C3c1ccc3ccccc3c1O)C2=O (configuration not stated),inactive
17,COc1ccc2c(C(=O)NCCCCO)c(-c3ccc(S(C)(=O)=O)cc3)sc2c1,inactive
18,C#CC[N+]1(CC#Cc2ccc(C#CC[N+]3(CC#C)CCOCC3)cc2)CCOCC1,inactive
19,CSc1nc(N2CCN(C)CC2)c2c(c1C#N)CC(C)(C)OC2,inactive
20,Cc1ccc(NC(=O)CSc2ncccn2)c([N+](=O)[O-])c1,inactive
21,Nc1nnc(SC2CC(=O)N(c3ccccc3)C2=O)s1 (configuration not stated),inactive
22,C=CCN(C(=O)Nc1ccccc1)C1CC(=O)N(c2ccc(OC)cc2)C1=O (configuration not stated),inactive
23,Cc1nnc2c(N3CCN(C(=O)c4ccco4)CC3)nc3ccccc3n12,inactive

row,Compound,outcome
1,Cc1c(C(=O)Nc2ccc3c(c2)OCO3)sc2ncn(CC(=O)N3CC(C)CC(C)C3)c(=O)c12 (configuration not stated),inactive
2,O=C(Nc1nc2c(s1)C(=O)CCC2)c1ccccc1,inactive
3,CCCN1C(=O)c2ccc(C(=O)Nc3cc(C)ccc3O)cc2C1=O,inactive
4,C[C@H](CO)N1C[C@H](C)[C@@H](CN(C)S(=O)(=O)c2cn(C)cn2)Oc2ccc(NC(=O)C3CC3)cc2C1=O,inactive
5,C[C@H](CO)N1C[C@H](C)[C@H](CN(C)S(=O)(=O)c2ccccc2)Oc2c(NS(C)(=O)=O)cccc2C1=O,inactive
6,COC(=O)c1c(-c2cccs2)csc1NC(=O)CN1CCOCC1,inactive
7,O=C(NCCCN1CCOCC1)c1cccc(S(=O)(=O)N2CCc3ccccc3C2)c1,inactive
8,Cc1nc2ccccn2c1C(=O)NCCCN1CCOCC1,inactive
9,Cc1ccc(S(=O)(=O)N2CCOCC2)cc1NC(=O)COC(=O)c1cc(=O)[nH]c2ccccc12,inactive
10,Cc1c(C(=O)NCc2cccs2)oc2ccccc12,inactive
11,Cc1cc(NC(=O)COc2ncnc3sc(C)c(C)c23)no1,inactive
12,Cn1c(SCC(=O)Nc2cc(S(=O)(=O)N3CCOCC3)ccc2N2CCOCC2)nnc1-c1ccncc1,inactive
13,Cc1ccccc1C(=O)OCCCN=C1NS(=O)(=O)c2ccccc21,inactive
14,O=C(CCc1ccc(S(=O)(=O)NCc2ccccc2)cc1)NCc1ccc2c(c1)OCO2,inactive
15,Cc1noc(C)c1S(=O)(=O)N(C)C[C@H]1Oc2c(NC(=O)Nc3ccccc3)cccc2C(=O)N([C@H](C)CO)C[C@@H]1C,inactive
16,O=C(NN=C1CCCCCCCCCCC1)c1cccc(S(=O)(=O)N2CCOCC2)c1,inactive
17,O=C(CC1NC(=O)NC1=O)Nc1ccccc1 (configuration not stated),inactive
18,Cc1nnnn1/C(=C\c1ccccc1)C(=O)OCC(=O)NC(C)(C)C,inactive
19,COc1ccc(S(=O)(=O)Nc2ccc3c(c2)C(=O)N([C@H](C)CO)C[C@H](C)[C@H](CN(C)Cc2ccc(C(=O)O)cc2)O3)cc1,inactive
20,Cc1noc(C)c1NC(=O)N(C)C[C@H]1Oc2ccc(NC(=O)Cn3cnnn3)cc2C(=O)N([C@H](C)CO)C[C@@H]1C,inactive
21,Oc1cc(O)cc(/C=C/c2ccc(O)c(O)c2)c1,inactive
22,CC(=O)OCC1OC(OC2C[C@]3(C)C(CC(O)C4C([C@](C)(CCC=C(C)C)OC5OC(CO)C(O)C(O)C5O)CC[C@]43C)[C@@]3(C)CCC(O)C(C)(C)C23)C(O[C@@H]2OC(C)C(O)C(O)C2O)C(O)C1O (some centres not stated),inactive
23,N=C1C(c2nc3ccccc3s2)=C(O)CN1Cc1ccccc1,inactive
